Data: PubChem BioAssay (NCI)
Several values for one entry are separate records, joined by “and”; a condition that tells them apart may be missing. Equal entries are not always repeated. About 83,000 compounds went through this panel and 20% of them were active in at least one assay; those are over-represented in the sample as a whole.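 The endpoint reported here, percent growth, reads 100 for growth as untreated, 0 for no net growth and -100 for all cells dead.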 Activity calls are given as the source filed them. The calls were made as follows: active = growth percent below 10; inactive = the rest.

Tested on: HL-60(TB) leukemia
Assay: NCI-60 one-dose screen, 48 h (100 = growth as untreated, 0 = no growth, -100 = all killed)
Conditions: 10 µM unless noted

SMILES	growth
CNc1cc2nc3cc(NC)c(C)cc3cc2cc1C	18.9% (inactive)
COc1cc(C2CC(c3ccc(Cl)cc3)=NN2c2ccc(Cl)cc2)cc(OC)c1OC (centres undefined)	97.9% (inactive)
O=C1OC(=O)C2C1CC=CC2c1ccccc1 (centres undefined)	69.1% (inactive)
Fc1ccc(Nc2nc3nonc3nc2Nc2ccc(I)cc2)cc1	-46.3% (active)
COc1cc(/C=C\c2cc(/C=C\c3ccc(O)c(OC)c3)n(C(=O)CNc3ccccc3OC)n2)ccc1O	25.5% (inactive)
Cc1nnc(NS(=O)(=O)c2ccc(N=Nc3ccc(N)nc3N)cc2)s1	98.4% (inactive) and 98.2% (inactive)
C=CCN=c1sc2c(n1NC(=O)c1cc3ccc1CCc1ccc(cc1)CC3)C(=O)c1ccccc1C2=O	-20.1% (active)
O=c1c2cc(-c3ccccc3)sc2nc2sc(-c3ccccc3)nn12	96.4% (inactive)
CCN(CC)C(=O)/C=C(/C)c1ccccc1	101% (inactive)
O=C(Nc1cccc(Cn2c(=O)[nH]c3ccc(Oc4ncccn4)cc3c2=O)c1)c1ccc(Cl)cc1	64.2% (inactive)
COc1cc2c(c(OC)c1OC)-c1ccc(OC)c(=O)cc1[C@@H](NC(=O)CCl)CC2	-7.51% (active)
O=C(Nc1cccc(-n2cc(-c3ccncc3)c(-c3ccc(O)c(Cl)c3)n2)c1)Nc1ccc(Cl)c(Cl)c1	-13.2% (active)
CCNc1nc(-c2ccc(Cl)c(OC)c2)c(-c2ccnc(NCCCNS(=O)(=O)c3ccc(Cl)cc3)n2)s1	34.9% (inactive)
COc1cccc(NC(=O)c2cccc(-c3cc(=O)c4c(OC)c(OC)c(OC)cc4o3)c2)c1	68.7% (inactive)
